For some of these results: Entries with a potency or affinity are not part of this list.
Experiments:
Set-up in all cases: scale not given: direction of the effect not stated beside the values
[1] = biological target: Protein translocase subunit SecA (Escherichia coli (strain K12)) (UniProt P10408); assay: Assay to Identify E. coli SecA ATPase Inhibitors; assay type: functional; settings: 30 µM
[2] = biological target: T1, Ubiquitin-activating enzyme e1, putative (Leishmania donovani (strain BPK282A1)) (UniProt E9BSI1); assay: Leishmania donovani Ubiquitin Activating Enzyme (LdE1); assay type: functional; settings: 30 µM
T1 sequence (whole entry): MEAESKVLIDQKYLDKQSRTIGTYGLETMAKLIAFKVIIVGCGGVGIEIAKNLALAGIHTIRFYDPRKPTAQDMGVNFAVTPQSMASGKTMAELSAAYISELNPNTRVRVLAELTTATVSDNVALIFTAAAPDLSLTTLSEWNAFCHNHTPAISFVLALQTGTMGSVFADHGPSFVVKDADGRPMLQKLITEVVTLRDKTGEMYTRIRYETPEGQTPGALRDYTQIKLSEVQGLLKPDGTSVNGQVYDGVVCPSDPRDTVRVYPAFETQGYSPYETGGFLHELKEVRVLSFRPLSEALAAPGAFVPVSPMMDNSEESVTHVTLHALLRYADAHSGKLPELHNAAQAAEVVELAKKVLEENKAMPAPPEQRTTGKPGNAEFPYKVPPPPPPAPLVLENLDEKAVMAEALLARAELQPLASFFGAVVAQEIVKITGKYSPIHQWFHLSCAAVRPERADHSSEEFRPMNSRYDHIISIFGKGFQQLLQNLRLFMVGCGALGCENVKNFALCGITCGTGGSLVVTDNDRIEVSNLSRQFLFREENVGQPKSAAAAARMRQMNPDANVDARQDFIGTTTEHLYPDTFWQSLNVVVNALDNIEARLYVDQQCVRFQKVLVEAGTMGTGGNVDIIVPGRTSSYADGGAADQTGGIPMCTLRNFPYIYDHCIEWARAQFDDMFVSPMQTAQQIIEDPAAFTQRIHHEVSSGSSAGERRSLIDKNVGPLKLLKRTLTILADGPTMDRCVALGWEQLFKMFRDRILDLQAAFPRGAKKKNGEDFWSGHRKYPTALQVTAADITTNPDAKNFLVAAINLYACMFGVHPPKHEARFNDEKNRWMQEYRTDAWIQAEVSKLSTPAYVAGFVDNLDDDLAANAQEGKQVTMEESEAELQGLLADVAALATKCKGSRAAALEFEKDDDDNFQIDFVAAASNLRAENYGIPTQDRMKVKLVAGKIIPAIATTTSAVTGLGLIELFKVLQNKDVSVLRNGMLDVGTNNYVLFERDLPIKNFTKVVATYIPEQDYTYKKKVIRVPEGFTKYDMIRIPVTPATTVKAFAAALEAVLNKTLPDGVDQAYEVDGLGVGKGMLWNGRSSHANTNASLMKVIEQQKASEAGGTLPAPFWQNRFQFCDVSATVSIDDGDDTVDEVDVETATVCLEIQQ

[3] = biological target: AMP-activated protein kinase, AMPK (Homo sapiens) (UniProt P54646+O43741+P54619+Q9UGJ0+Q9Y478+Q13131+Q9UGI9); assay: AMP-dependent Kinase enzyme assay. An in vitro enzyme assay that detects ADP turnover that is directly proportional to AMPK activity. This uses naive AMPK that is activated during the assay with MK-8722; assay type: functional; settings: 30 µM
[4] = biological target: Sialic acid-binding Ig-like lectin 9 (Homo sapiens) (UniProt Q9Y336); assay: Hs-Siglec9 ALPHAscreen SOP 20170721; settings: 10 µM
Trypanosoma cruzi = assay: Trypanosoma cruzi phosphomannomutase and mannose-1-phosphate guanylyltransferase assay; assay type: functional; settings: 10 µM
[5] = biological target: T2, Arginase-2, mitochondrial (Homo sapiens) (UniProt P78540); assay: in vitro enzyme assay to detect the production of urea directly proportional to the activity of Arginase II; assay type: functional; settings: 33.3 µM; also: in the data most compounds retested in dose-response had high values
T2 sequence (whole entry): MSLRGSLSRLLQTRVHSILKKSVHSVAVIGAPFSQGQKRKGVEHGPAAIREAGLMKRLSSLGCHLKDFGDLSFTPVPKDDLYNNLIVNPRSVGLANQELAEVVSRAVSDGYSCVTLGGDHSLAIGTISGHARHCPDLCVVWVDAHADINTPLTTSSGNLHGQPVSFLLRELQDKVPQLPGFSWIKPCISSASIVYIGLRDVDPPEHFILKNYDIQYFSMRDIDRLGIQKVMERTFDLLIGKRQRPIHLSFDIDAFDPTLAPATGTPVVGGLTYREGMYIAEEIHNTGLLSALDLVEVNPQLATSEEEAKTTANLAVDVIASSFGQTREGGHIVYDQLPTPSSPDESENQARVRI

[6] = biological target: T3, Proteasome subunit beta (Trypanosoma cruzi) (UniProt O96673); assay: Trypanosoma cruzi proteasome chymotrypsin-like activity (TcProtChymo) assay.; also: in the data most compounds retested in dose-response had high values; assay type: functional; settings: 9.37 µM
T3 sequence (whole entry): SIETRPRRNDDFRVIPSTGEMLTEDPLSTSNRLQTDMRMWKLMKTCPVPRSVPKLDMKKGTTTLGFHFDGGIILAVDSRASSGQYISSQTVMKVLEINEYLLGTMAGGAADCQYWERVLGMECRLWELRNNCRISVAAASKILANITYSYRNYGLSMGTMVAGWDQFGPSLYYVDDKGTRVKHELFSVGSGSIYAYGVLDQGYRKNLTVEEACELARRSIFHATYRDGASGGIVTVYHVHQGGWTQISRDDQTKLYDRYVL

Homo sapiens = species: Homo sapiens; assay: To identify inhibition of the IFN signalling (Jak-Stat) pathway via expression of an eGFP reporter gene under the control of an IFN-stimulated response element (ISRE) containing MxA promoter.; assay type: functional; settings: 30 µM
[7] = biological target: T4, Tyrosyl-tRNA synthetase, putative (Trypanosoma cruzi (strain CL Brener)) (UniProt Q4DSP6); assay: Trypanosoma cruzi tyrosyl tRNA synthetase (TcYRS) _High Tyrosine SOP; assay type: functional; settings: 30 µM; also: in the data most compounds retested in dose-response had high values
T4 sequence (whole entry): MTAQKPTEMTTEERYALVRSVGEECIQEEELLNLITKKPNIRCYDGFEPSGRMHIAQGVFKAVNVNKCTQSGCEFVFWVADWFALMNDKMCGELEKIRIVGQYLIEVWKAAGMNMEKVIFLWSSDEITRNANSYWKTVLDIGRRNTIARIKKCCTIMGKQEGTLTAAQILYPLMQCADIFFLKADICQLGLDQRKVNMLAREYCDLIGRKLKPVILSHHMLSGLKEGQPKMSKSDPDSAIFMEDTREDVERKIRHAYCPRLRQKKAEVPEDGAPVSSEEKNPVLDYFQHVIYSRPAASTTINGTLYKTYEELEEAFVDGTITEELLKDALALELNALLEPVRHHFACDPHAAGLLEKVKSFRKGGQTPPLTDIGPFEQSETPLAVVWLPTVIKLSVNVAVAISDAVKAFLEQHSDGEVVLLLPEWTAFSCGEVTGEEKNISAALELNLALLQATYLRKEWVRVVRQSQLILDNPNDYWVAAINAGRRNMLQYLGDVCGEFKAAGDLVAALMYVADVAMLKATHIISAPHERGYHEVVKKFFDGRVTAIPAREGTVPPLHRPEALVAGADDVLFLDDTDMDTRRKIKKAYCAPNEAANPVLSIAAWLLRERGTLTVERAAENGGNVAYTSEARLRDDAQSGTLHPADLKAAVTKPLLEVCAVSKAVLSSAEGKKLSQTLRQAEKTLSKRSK

[8] = biological target: T4, Tyrosyl-tRNA synthetase, putative (Trypanosoma cruzi (strain CL Brener)); assay: Trypanosoma cruzi tyrosyl tRNA synthetase (TcYRS) SOP; assay type: functional; settings: 30 µM
[9] = biological target: Chromo domain-containing protein 1 (Saccharomyces cerevisiae (strain ATCC 204508 / S288c) (Baker's yeast)) (UniProt P32657); assay: ScCHD-1 Enzyme Inhibition Assay; assay type: functional; settings: 30 µM; also: in the data most compounds retested in dose-response had high values
Chain of Chromo domain-containing protein 1 (Saccharomyces cerevisiae (strain ATCC 204508 / S288c) (Baker's yeast)) (P32657 whole entry, the tested form may be a part): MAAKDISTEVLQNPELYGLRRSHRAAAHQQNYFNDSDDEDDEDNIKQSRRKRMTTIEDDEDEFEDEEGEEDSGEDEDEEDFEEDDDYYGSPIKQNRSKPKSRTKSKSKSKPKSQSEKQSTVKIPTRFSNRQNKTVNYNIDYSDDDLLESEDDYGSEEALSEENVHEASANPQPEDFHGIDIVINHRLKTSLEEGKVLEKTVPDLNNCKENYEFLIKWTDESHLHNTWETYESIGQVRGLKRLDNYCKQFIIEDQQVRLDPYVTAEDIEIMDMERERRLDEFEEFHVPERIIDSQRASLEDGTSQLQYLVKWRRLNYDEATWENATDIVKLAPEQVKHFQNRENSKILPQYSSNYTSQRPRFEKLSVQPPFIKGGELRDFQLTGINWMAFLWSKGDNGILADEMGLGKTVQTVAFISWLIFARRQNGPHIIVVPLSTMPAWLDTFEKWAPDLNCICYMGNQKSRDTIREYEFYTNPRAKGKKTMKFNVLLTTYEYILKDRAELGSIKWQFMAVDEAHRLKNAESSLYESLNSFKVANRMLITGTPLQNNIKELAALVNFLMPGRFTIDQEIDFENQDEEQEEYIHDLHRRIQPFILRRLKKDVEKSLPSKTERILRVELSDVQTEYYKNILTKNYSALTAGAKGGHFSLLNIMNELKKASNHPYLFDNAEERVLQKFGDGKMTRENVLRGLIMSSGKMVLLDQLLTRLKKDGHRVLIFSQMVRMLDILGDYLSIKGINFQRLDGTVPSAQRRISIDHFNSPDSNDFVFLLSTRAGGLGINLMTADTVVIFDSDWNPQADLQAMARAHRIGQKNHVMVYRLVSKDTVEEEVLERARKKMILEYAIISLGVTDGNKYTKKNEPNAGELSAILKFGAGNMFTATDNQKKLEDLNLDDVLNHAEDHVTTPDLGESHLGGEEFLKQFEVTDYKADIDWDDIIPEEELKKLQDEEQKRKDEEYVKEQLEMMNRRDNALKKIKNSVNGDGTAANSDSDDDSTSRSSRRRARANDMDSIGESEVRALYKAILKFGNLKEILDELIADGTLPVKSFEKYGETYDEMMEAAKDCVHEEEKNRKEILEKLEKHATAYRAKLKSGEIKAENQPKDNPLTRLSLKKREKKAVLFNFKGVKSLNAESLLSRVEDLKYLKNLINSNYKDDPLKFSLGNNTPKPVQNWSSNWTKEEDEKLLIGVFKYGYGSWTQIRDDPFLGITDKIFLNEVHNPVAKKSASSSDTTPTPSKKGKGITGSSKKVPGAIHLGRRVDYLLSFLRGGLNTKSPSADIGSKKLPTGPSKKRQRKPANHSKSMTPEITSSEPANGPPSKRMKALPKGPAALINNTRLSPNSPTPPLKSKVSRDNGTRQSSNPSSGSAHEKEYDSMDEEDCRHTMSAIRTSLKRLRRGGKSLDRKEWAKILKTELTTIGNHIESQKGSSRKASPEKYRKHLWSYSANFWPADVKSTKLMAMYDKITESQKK

Chain of Protein translocase subunit SecA (Escherichia coli (strain K12)) (P10408 whole entry): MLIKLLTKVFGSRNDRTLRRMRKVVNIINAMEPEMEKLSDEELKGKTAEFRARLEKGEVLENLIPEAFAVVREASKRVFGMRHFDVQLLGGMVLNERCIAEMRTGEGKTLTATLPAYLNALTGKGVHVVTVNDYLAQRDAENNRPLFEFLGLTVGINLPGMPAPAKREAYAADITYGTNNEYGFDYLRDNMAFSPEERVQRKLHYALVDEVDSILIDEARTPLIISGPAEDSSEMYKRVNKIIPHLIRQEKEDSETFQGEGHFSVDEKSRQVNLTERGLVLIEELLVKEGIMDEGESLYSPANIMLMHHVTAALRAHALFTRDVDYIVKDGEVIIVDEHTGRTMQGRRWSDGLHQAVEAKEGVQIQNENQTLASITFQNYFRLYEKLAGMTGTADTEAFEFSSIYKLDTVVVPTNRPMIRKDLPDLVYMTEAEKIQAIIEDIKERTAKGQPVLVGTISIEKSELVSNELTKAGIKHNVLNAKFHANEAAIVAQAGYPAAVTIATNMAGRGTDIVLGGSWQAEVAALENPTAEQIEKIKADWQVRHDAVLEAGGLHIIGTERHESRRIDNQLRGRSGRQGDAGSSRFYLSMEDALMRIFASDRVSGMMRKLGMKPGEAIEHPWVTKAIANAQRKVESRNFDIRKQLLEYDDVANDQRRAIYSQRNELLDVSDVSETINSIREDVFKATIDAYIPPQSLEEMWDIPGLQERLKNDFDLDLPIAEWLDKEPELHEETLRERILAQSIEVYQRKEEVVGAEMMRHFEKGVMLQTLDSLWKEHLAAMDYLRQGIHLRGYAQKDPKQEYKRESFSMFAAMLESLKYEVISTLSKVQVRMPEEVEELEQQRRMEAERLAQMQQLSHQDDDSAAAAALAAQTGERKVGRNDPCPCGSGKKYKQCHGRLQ
Chain of Sialic acid-binding Ig-like lectin 9 (Homo sapiens) (Q9Y336 whole entry): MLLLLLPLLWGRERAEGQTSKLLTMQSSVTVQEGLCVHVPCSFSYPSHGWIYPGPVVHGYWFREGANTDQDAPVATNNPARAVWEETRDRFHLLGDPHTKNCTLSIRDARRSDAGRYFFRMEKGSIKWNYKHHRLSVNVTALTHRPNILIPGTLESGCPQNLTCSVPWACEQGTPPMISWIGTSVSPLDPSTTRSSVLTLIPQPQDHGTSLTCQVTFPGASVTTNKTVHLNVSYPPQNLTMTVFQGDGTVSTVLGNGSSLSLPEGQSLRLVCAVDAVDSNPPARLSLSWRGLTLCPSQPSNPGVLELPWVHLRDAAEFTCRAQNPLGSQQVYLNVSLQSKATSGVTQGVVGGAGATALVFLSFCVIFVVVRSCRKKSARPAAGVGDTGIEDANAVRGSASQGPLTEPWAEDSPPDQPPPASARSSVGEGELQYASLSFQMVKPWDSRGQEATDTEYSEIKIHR

SMILES | Percent Effect [1] [%] | Percent Effect [2] [%] | Percent Effect [3] [%] | Percent Effect [4] [%] | Percent Effect (Trypanosoma cruzi) [%] | Percent Effect [5] [%] | Percent Effect [6] [%] | Percent Effect (Homo sapiens) [%] | Percent Effect [7] [%] | Percent Effect [8] [%] | Percent Effect [9] [%]
O=C(Nc1ccc(N2CCCC2)nc1)N1CCc2sccc2C1 | -5.59 | 2.7 | 0.616 | 0.939 | -8.59 | -0.833 | 22.1 | 7.44 | 13.9 | 13.4 | 1.64
Cc1nc(CN2C(=O)CC[C@@H]3[C@H]2CCN3C(=O)NC2CC2)cs1 | 1.26 | 16.2 | -5.26 | -11.1 | -3.23 | 0.955 | 10.2 | 16.1 | 1.08 | 12.8 | -6.62
COCCO[C@H]1CCN(C(=O)C2CCOCC2)[C@H]1Cc1ccncc1 | -1.4 | 16 | -6.31 | -6.51 | -3.94 | -1.17 | 9.6 | 16.1 | 2.13 | 6.41 | -2.62
CN(Cc1ccccn1)C1COC2(CCN(Cc3cccnc3)CC2)C1 (stereo unspecified) | -2.78 | 16 | -2.32 | -9.58 | 4.72 | 49.2 | 12.1 | 17.1 | 5.32 | 16.7 | -7.71
CC(C)c1nnc2n1CCN(CC(=O)N1CCc3ccccc3C1)C2 | -3.76 | 2.63 | -2.4 | 1.05 | 6.01 | -1.53 | -0.167 | 5.07 | 7.35 | 9.76 | -9.88
O=C([C@H]1CCCO1)N1CC[C@H](O)[C@@H]1Cc1ccncc1 | -0.613 | 5.2 | 0.39 | 3.47 | -2.07 | 8.39 | -1.57 | -7.18 | 4.23 | 1.28 | -0.313
CC(=O)N1CCNCC1c1cccc(C(=O)N(C)C)c1 (stereo unspecified) | -0.644 | -6.76 | 10.3 | -0.354 | -4.94 | 4.41 | -3.43 | 4.59 | 1.07 | 1.3 | 0.199
CN(C)Cc1cnc2n1CCN(Cc1ccsc1)CC2 | -2.78 | 13.7 | -4.83 | 6.79 | 2.98 | 1.2 | 13.4 | 6.89 | 8.33 | 11.1 | -0.604
Cc1cc(C)n(CC2CCCN2Cc2c(C)noc2C)n1 (stereo unspecified) | -2.91 | -2.7 | 33.8 | 8.4 | 6.51 | -0.802 | 5.59 | 9.49 | 2.46 | 11.1 | -10.7
Cc1ccnc(OCC(=O)N2CCC(C(N)=O)CC2)n1 | -3.87 | 21.9 | 0.564 | 12.6 | 1.37 | 5 | 11.4 | 7.23 | 6.45 | 15 | -7.43
CC(=O)N1CCCN(C(=O)NCc2ccccn2)CC1 | -4.25 | 0 | 2.97 | 0.332 | -5.88 | 3.6 | 3.81 | 2.28 | 1.48 | -6.17 | 9.43

From ChEMBL document CHEMBL3988442, “University of Dundee, Small-Polar-MMV Screening Library” (2021)
